According to the supplement of paper PMC10849652:
Of roughly 7,900 targets only a part is listed; those with a hit were picked by preference. About 0.6% of all pairs of compound and target were hits. A number with no mark means an inactive call.

Legend:
Assay in all cases: log2 fold change, soluble protein after heating vs DMSO (PISA); higher = thermal stabilisation; K562 cells, 10 uM, 30 min; active = over 0.2 and 3.5 SD of the protein, either way, in both replicates (recomputed)
[1] = compound: C1COCCN1CCN2C3=CC=CC=C3N=C2NC(=O)C4=CC(=CC=C4)[N+](=O)[O-] [IRAK-1-4 Inhibitor I]
In short: (§1)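 K562 cells at 2×10^6 cells/mL were given 10 μM compound for 30 min. Aliquots then went through 3 min of heating across 48°C-58°C, were pooled, and were extracted in PBS with 0.5% NP-40 at 4°C, and the supernatant after 21,000xg for 90 min was quantified by TMTpro 16plex LC-MS/MS with channel sums equalised. Thermal stability relative to control samples, from duplicates, is given as log2 fold change.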

[2] = compound: C=CC(=O)N1CCC[C@@H](n2nc(-c3ccc(Oc4ccccc4)cc3)c3c(N)ncnc32)C1 [ibrutinib]
In short: as §1

[3] = compound: CC(=O)c1cnc2ccc(-c3cc(Cl)c(O)c(Cl)c3)nc2c1N[C@H]1CC[C@H](CN(C)C)CC1
In short: as §1

[4] = compound: CC(C)(C)Cn1c(N)nc2ccc(-c3[nH]c(C(C)(C)C)nc3-c3ccc(F)cc3)nc21 [ralimetinib]
In short: as §1

[5] = compound: CC(C)(O)CC(=O)NCCn1ccc2ncnc(Nc3ccc(Oc4cccc(C(F)(F)F)c4)c(Cl)c3)c21
In short: as §1

[6] = compound: CC(C)C1=C2N=C(C=C(N2N=C1)NCC3=CC=CC=C3)NCCCCCCN
In short: as §1

[7] = compound: CC(C)C[C@@H](C=O)NC(=O)[C@H](CC(C)C)NC(=O)[C@H](CC(C)C)NC(=O)OCc1ccccc1
In short: as §1

[8] = compound: CC(C)N(C[C@H]1O[C@@H](n2cnc3c(N)ncnc32)[C@H](O)[C@@H]1O)[C@H]1C[C@@H](CCc2nc3cc(C(C)(C)C)ccc3[nH]2)C1 [pinometostat]
In short: as §1

[9] = compound: CC1=C(C(CC(=O)N1)C2=CC=C(C=C2)C(F)(F)F)C(=O)NC3=C(C=C4C(=C3)C=NN4)F
In short: as §1

[10] = compound: CC1=C(C2=C(C=C1)C(=O)C3=CC=CC=C3N2CCCN)C
In short: as §1

[11] = compound: CC1=C(C=C(C=C1)NC(=O)C2=CC(=CC=C2)C(C)(C)C#N)NC3=CC4=C(C=C3)N=CN(C4=O)C
In short: as §1

[12] = compound: CC1=C(C=C(C=C1)NC(=O)C2=CC(=CC=C2)N(C)C)NC(=O)C3=CC=C(C=C3)O
In short: as §1

[13] = compound: CC1=CC=C(C=C1)SC2=C3C=C(SC3=CN=C2)C(=O)N
In short: as §1

[14] = compound: CC1=NC(=CC=C1)C2=C(N=C(N2)C(C)(C)C)C3=CC4=NC=CN=C4C=C3
In short: as §1

[15] = compound: CCCCN(Cc1ccc(C(=O)NO)cc1)C(=O)Nc1ccccc1 [Nexturastat A]
In short: as §1

[16] = compound: CCCS(=O)(=O)Nc1ccc(F)c(C(=O)c2c[nH]c3ncc(-c4ccc(Cl)cc4)cc23)c1F [vemurafenib]
In short: as §1

[17] = compound: CCCS(=O)(=O)Nc1ccc(F)c(C(=O)c2c[nH]c3ncc(Cl)cc23)c1F
In short: as §1

[18] = compound: CCCc1cc(C)[nH]c(=O)c1CNC(=O)c1cc(-c2ccnc(N3CCN(C)CC3)c2)cc2c1cnn2C(C)C
In short: as §1

[19] = compound: CCN(CC)Cc1ccc2cc(COC(=O)Nc3ccc(C(=O)NO)cc3)ccc2c1 [givinostat]
In short: as §1

[20] = compound: CCN(CCCOc1ccc2c(Nc3cc(CC(=O)Nc4cccc(F)c4)[nH]n3)ncnc2c1)CCOP(=O)(O)O [barasertib]
In short: as §1

UniProt Q9NVC3, sequence (Q9NVC3 whole entry, looked up): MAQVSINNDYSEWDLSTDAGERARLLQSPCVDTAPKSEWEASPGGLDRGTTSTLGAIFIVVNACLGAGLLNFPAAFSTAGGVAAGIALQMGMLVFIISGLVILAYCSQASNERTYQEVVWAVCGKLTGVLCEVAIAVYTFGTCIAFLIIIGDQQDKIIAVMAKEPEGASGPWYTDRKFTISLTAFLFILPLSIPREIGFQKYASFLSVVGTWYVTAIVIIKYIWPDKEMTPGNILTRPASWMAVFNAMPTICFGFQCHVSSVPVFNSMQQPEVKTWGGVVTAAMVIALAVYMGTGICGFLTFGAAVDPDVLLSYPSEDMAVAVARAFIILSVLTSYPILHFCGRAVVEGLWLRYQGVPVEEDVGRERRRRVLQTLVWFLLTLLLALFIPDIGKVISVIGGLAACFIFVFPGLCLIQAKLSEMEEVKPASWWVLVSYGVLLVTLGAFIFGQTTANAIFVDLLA
UniProt P84103, sequence (P84103 whole entry, looked up): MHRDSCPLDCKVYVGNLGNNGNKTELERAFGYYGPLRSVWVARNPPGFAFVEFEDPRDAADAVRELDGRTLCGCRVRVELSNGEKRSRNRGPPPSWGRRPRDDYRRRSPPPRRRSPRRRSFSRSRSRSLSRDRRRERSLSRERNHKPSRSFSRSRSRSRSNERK
UniProt P35270, sequence (P35270 whole entry, looked up): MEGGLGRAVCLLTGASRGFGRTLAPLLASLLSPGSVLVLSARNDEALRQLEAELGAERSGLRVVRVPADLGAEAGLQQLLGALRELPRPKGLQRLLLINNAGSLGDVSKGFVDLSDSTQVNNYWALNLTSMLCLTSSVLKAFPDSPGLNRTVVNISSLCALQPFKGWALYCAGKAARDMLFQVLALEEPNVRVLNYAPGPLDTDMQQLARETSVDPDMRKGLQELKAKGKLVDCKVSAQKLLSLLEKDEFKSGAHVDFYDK
UniProt O95926, sequence (O95926 whole entry, looked up): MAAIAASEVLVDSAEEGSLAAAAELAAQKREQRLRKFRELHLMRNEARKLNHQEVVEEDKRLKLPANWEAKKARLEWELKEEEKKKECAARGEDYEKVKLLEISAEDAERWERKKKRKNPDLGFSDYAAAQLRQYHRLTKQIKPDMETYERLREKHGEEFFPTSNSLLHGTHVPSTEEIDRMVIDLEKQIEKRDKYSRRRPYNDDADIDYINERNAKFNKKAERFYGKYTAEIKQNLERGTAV
UniProt Q9UDY2, sequence (Q9UDY2 whole entry, looked up): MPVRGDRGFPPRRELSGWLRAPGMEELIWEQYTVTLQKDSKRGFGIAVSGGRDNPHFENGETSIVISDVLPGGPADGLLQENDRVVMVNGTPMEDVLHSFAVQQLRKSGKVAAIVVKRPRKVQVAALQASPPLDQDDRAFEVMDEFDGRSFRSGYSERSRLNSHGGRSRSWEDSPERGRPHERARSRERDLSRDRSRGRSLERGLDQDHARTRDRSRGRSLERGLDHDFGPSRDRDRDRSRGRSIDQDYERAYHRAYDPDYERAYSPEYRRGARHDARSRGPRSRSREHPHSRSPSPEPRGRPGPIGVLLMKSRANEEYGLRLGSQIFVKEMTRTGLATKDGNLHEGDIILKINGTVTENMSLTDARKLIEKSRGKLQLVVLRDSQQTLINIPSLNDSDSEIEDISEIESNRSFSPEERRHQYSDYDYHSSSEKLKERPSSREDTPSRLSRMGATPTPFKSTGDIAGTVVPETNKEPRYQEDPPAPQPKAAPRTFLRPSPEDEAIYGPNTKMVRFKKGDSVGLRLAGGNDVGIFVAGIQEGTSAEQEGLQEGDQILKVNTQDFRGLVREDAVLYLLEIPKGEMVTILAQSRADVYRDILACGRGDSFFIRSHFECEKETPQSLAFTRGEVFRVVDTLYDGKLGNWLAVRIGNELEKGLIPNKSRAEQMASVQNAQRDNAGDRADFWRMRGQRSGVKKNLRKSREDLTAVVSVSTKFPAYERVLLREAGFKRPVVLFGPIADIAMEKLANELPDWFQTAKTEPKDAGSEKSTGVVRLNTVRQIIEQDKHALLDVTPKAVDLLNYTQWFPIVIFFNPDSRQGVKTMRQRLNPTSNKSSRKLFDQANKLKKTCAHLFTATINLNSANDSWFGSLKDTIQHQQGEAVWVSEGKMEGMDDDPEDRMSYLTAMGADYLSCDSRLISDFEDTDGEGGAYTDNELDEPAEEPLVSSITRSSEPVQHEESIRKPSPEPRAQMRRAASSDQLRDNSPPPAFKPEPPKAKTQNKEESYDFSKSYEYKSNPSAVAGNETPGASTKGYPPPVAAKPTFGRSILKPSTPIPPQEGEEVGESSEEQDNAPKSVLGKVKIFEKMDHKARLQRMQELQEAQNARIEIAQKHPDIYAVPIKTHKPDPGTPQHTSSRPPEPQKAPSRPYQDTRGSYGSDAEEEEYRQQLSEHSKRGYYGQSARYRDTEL
UniProt Q9Y5M8, sequence (Q9Y5M8 whole entry, looked up): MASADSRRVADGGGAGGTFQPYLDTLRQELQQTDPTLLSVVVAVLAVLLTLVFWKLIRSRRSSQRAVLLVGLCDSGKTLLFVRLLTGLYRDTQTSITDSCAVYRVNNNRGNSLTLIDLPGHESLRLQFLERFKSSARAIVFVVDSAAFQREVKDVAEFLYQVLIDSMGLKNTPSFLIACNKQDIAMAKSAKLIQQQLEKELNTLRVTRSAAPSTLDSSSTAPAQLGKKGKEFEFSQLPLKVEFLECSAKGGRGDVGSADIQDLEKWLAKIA
UniProt Q9Y4R8, sequence (Q9Y4R8 whole entry, looked up): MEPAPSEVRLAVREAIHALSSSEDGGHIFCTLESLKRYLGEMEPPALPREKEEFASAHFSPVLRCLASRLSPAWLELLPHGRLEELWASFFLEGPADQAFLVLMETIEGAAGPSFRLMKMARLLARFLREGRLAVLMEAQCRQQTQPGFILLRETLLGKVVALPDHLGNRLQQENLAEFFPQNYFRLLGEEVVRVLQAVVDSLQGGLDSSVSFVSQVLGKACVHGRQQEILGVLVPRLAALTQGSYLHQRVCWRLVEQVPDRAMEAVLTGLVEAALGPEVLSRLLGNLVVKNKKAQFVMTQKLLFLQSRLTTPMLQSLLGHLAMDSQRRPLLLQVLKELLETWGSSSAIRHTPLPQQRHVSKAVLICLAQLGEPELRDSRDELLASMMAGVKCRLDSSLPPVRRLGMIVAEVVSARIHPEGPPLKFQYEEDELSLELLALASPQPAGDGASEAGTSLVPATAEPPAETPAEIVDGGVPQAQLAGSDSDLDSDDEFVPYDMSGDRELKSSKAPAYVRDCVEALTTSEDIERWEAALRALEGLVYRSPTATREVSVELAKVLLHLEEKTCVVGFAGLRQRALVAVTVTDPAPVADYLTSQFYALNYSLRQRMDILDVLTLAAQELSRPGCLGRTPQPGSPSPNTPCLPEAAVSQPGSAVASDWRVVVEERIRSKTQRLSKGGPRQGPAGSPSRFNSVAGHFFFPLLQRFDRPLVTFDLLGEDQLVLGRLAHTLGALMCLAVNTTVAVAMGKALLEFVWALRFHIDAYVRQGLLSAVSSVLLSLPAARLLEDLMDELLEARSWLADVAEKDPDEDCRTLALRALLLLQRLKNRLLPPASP
UniProt Q9Y2W1, sequence (Q9Y2W1 whole entry, looked up): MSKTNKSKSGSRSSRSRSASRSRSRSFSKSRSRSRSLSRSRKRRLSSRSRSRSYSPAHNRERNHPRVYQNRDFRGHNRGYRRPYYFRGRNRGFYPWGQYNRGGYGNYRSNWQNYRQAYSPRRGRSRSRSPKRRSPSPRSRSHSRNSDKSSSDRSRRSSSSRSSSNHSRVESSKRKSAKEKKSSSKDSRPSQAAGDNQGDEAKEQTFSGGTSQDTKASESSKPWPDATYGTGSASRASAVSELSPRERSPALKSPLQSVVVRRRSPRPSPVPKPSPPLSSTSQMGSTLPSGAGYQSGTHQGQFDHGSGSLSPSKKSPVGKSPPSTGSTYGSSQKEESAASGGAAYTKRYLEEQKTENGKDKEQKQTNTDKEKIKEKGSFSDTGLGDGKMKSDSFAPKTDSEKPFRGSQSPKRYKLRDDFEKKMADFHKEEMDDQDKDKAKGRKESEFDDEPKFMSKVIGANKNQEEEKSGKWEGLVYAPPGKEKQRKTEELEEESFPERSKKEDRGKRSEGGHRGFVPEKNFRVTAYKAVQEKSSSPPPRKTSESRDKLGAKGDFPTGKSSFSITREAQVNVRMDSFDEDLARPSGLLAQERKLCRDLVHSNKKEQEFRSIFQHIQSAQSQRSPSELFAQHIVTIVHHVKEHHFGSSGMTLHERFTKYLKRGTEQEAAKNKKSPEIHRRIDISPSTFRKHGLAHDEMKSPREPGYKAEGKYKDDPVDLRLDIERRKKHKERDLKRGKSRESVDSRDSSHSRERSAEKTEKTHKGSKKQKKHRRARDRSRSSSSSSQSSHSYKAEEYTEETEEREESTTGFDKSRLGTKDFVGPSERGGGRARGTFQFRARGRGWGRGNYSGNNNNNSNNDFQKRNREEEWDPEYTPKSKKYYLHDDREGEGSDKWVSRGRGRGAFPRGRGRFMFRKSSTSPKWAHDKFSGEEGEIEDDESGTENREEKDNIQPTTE
UniProt P62318, sequence (P62318 whole entry, looked up): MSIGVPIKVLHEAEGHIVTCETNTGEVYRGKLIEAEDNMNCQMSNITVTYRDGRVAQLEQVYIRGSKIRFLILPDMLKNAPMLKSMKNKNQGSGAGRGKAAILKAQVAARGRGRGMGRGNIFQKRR
UniProt Q13501, sequence (Q13501 whole entry, looked up): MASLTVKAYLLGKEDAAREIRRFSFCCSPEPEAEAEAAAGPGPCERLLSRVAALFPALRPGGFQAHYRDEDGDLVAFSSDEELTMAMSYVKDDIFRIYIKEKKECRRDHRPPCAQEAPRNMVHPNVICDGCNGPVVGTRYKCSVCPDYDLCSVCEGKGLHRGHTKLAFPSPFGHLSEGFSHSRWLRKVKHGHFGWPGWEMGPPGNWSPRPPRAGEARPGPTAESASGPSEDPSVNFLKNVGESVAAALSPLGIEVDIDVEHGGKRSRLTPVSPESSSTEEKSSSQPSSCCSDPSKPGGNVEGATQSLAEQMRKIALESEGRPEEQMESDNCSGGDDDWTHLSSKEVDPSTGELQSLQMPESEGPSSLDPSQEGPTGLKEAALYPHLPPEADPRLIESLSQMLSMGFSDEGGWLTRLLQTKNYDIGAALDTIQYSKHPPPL

Target | log2 fold change [1] | log2 fold change [2] | log2 fold change [3] | log2 fold change [4] | log2 fold change [5] | log2 fold change [6] | log2 fold change [7] | log2 fold change [8] | log2 fold change [9] | log2 fold change [10] | log2 fold change [11] | log2 fold change [12] | log2 fold change [13] | log2 fold change [14] | log2 fold change [15] | log2 fold change [16] | log2 fold change [17] | log2 fold change [18] | log2 fold change [19] | log2 fold change [20]
SPR (UniProt P35270) | 0.063 | 0.04 | 0.344 | 0.017 | -0.038 | 0.035 | -0.008 | -0.053 | 0.01 | 0.083 | 0.103 | -0.003 | 0.063 | -0.043 | -0.069 | -0.019 | 0.019 | 0.009 | -0.004 | -0.076
SLC38A7 (UniProt Q9NVC3) | 0.035 | 0.073 | 0.092 | 0.205 | -0.085 | -0.751 (active) | -0.024 | 0.033 | -0.009 | 0.007 | 0.092 | 0.009 | 0 | 0.094 | -0.04 | 0.042 | 0.012 | -0.002 | 0.008 | -0.012
SRSF3 (UniProt P84103) | -0.207 | 0.11 | -0.035 | 0.112 | 0.19 | 0.083 | 0.152 | 0.064 | 0.125 | -0.134 | -0.019 | 0.047 | -0.208 | -0.103 | 0.124 | -0.064 | -0.173 | 0.047 | -0.029 | -0.093
TFRC (UniProt P02786) | 0.058 | 0.026 | -0.023 | -0.005 | 0.001 | -0.032 | -0.005 | -0.02 | 0.001 | -0.03 | -0.008 | 0.023 | 0.02 | 0.026 | -0.067 | -0.002 | -0.007 | -0.026 | 0.004 | -0.015
SNRPD3 (UniProt P62318) | 0.002 | -0.006 | 0.067 | -0.022 | 0.208 | 0.162 | 0.017 | 0.027 | -0.008 | 0.022 | -0.03 | 0.031 | -0.048 | -0.079 | -0.023 | -0.015 | -0.102 | -0.126 | 0 | -0.039
TBC1D9B (UniProt Q66K14) | 0.038 | 0.079 | -0.075 | 0.071 | 0.103 | -0.133 | 0.032 | 0.051 | 0.02 | -0.042 | -0.028 | 0.116 | 0.05 | -0.032 | 0.361 (active) | 0.095 | 0.048 | -0.189 | 0.002 | 0.04
SYF2 (UniProt O95926) | -0.063 | 0.056 | 0.411 (active) | -0.019 | 0.049 | 0.327 | 0.199 | 0.072 | 0.023 | 0.382 (active) | 0.03 | 0.049 | -0.063 | -0.133 | -0.015 | -0.071 | -0.134 | -0.008 | 0.031 | -0.083
SLC27A1 (UniProt Q6PCB7) | 0.052 | 0.064 | -0.05 | 0.001 | 0.117 | -0.035 | -0.04 | -0.034 | 0.195 | 0.04 | -0.186 | 0.036 | -0.046 | 0.12 | -0.061 | -0.109 | -0.008 | -0.01 | 0.049 | 0.043
ST6GAL1 (UniProt P15907) | -0.01 | 0.002 | 0.021 | 0.041 | 0.058 | -0.051 | -0.009 | 0.024 | 0.02 | 0.011 | 0.025 | -0.032 | -0.028 | -0.064 | -0.031 | -0.1 | -0.069 | 0.047 | -0.005 | -0.014
SORT1 (UniProt Q99523) | 0.044 | 0.044 | 0.031 | -0.005 | -0.027 | -0.202 | -0.028 | -0.03 | -0.002 | -0.019 | -0.042 | 0.013 | -0.006 | -0.012 | -0.038 | -0.003 | -0.008 | -0.072 | -0.003 | 0.015
SRPRB (UniProt Q9Y5M8) | -0.021 | 0.004 | -0.014 | 0.034 | -0.055 | -0.036 | -0.051 | -0.026 | -0.109 | 0.292 (active) | 0.096 | -0.051 | 0.025 | 0.092 | -0.035 | 0.061 | 0.073 | 0.035 | -0.127 | 0.027
THRAP3 (UniProt Q9Y2W1) | -0.116 | 0.01 | -0.581 (active) | -0.026 | -0.032 | -0.12 | 0.075 | 0.057 | 0.066 | -0.018 | -0.008 | 0.004 | -0.056 | -0.035 | 0.109 | 0.063 | -0.01 | 0.197 | 0.093 | -0.099
SNX3 (UniProt O60493) | -0.049 | 0.011 | -0.028 | -0.059 | -0.104 | -0.187 | 0.084 | 0.073 | -0.022 | 0.053 | -0.013 | -0.064 | 0.073 | -0.004 | 0.037 | 0.046 | 0.122 | 0.02 | 0.09 | 0.045
SQSTM1 (UniProt Q13501) | -0.006 | 0.012 | -0.298 (active) | -0.026 | 0.058 | -0.118 | 0.039 | 0.048 | 0.077 | -0.079 | 0.04 | -0.065 | -0.054 | -0.012 | 0.102 | 0.064 | 0.047 | 0.103 | -0.027 | 0.032
TELO2 (UniProt Q9Y4R8) | -0.126 | -0.044 | 0.008 | 0.103 | 0 | -0.375 | 0.049 | 0.204 | -0.015 | 0.125 | 0.04 | -0.026 | 0.028 | -0.057 | 0.143 | 0.12 | 0.089 | 0.014 | 0.084 | 0.05
TJP2 isoform 7 (UniProt Q9UDY2) | 0.004 | -0.004 | -0.437 (active) | 0.032 | -0.061 | -0.107 | 0.068 | 0.003 | 0.017 | 0.05 | -0.017 | -0.006 | 0.007 | -0.014 | 0.048 | 0.09 | 0.101 | -0.194 | 0.071 | 0.102
